PubChem BioAssay
The source made the active and inactive calls. Unless noted, the rule behind the calls is not given here.

Experiments:
[1] = compounds binding Alexa647 anti-His antibody – biochemical, small-molecule microarray, 635 nm fluorescence, artefact control for SMM control protein annotation, primary screen (AID 1128); details: higher = more signal;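 note: score merges feature fluorescence with signal-to-noise for each printed compound spot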
[2] = test system: Human papillomavirus type 1a E7 protein (residues 1-88); test: HPV1a E7 small-molecule binders, primary screen, biochemical, small-molecule microarray, residues 1-88, 635 nm (AID 1129); details: small-molecule microarray binding, fluorescence 635 nm; higher = more signal
[3] = biological target: Focal adhesion kinase 1 (Homo sapiens) (UniProt Q05397); test: PTK2 protein binding on printed compound slides – biochemical, small-molecule microarray, 635/667 nm fluorescence, BSA, DTT, primary screen (AID 1130); details: 635 nm fluorescence, higher = more signal;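 note: composite of spot emission at 667 nm and signal to noise over triplicate slides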
[4] = test system: Fibrinogen (Alexa647-labelled); test: Alexa647-fibrinogen binding to printed small molecules – biochemical, small-molecule microarray, 635/667 nm fluorescence, artefact control for SMM control-protein annotation, profiling panel (AID 1131); details: fibrinogen-A647 binding fluorescence, higher = more signal;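 note: z-score merges 667 nm fluorescence with per-spot signal-to-noise over triplicate slides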
[5] = biological target: Follistatin (Homo sapiens) (UniProt P19883); test: FST protein binding to printed compounds – biochemical, small-molecule microarray, 635/667 nm fluorescence, primary screen (AID 1132); details: 635 nm fluorescence, higher = more signal
[6] = biological target: Fibroblast growth factor 2 (Homo sapiens) (UniProt P09038); test: basic fibroblast growth factor binding to printed compounds – biochemical, small-molecule microarray, 635/667 nm fluorescence, primary screen (AID 1133); details: FGF2, fluorescence 635/667, higher = more signal
[7] = JC-1 mitochondrial potential readout, lung cancer cells – cell-based, A549, JC-1 fluorescence, basal, 24 h, 100 nL, profiling panel (AID 1138); details: higher = more signal;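 note: A549 lung adenocarcinoma cells under basal conditions with no added stimulus; test concentration not given here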
[8] = test system: Lefty1; test: Lefty1 protein binding to printed compounds – biochemical, small-molecule microarray, 635/667 nm fluorescence, primary screen (AID 1139); details: fluorescence 635/667, higher = more signal
[9] = test system: wheat germ agglutinin (Triticum aestivum), Alexa647-labelled; test: Alexa647-WGA lectin binding to printed small molecules – biochemical, small-molecule microarray, 635/667 nm fluorescence, artefact control for SMM control-protein annotation, profiling panel (AID 1140); details: WGA-A647 binding, 635 nm fluorescence, higher = more signal;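 note: score merges 667 nm feature emission with signal to noise over triplicate slides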
[10] = biological target: Luciferin 4-monooxygenase (Photinus pyralis) (UniProt P08659); test: inhibition of purified Photinus pyralis luciferase – biochemical, luminescence, purified enzyme, 2006 set, primary screen (AID 1141); details: purified firefly luciferase, SteadyGlo luminescence, 30 min; higher = more signal, called active from +8 up or from −8 down;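 note: cell-free assay with purified firefly luciferase at 100 ng per well in PBS; test concentration not given here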
[11] = test system: Wnt5a (protein binding on small-molecule microarray); test: small molecules binding Wnt5a protein – biophysical, small-molecule microarray, 635/667 nm fluorescence, primary screen (AID 1142); details: 635 nm fluorescence, higher = more signal;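 note: fluorescence read at 667 nm with signal to noise per printed feature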
[12] = ATP-based viability of Huh7 replicon cells – cell-based, CellTiter-Glo luminescence, basal, 48 h, cytotoxicity control for HCV replication inhibitor project, primary screen (AID 1143); details: higher = more signal, called active from +8 up or from −8 down;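 note: Huh7 hepatoma cells carrying a hepatitis C replication reporter with no stimulus; test concentration not given here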
[13] = Pseudomonas biofilm growth suppression – PAO1 strain, BacTiter-Glo luminescence, LB-PBS, primary screen (AID 1144); details: P. aeruginosa PAO1 biofilm, 12 h, higher = more signal
[14] = basal CRE-LacZ reporter activity in PC12 – cell-based, unstimulated, primary screen (AID 1145); details: no forskolin, luminescence, 4.5 h, higher = more signal, called active from +8 up or from −8 down
[15] = forskolin-driven CRE-LacZ activity in PC12 – cell-based, CRE-LacZ reporter, forskolin-stimulated, primary screen (AID 1146); details: luminescence, 4.5 h, higher = more signal, called active from +8 up or from −8 down;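 note: PC12 cells with 6xCRE LacZ reporter stimulated by forskolin 10 µM; beta-galactosidase reporter signal reflecting CREB driven transcription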
[16] = biological target: Streptavidin (Streptomyces avidinii) (UniProt P22629); test: compounds binding control protein streptavidin – biophysical, small-molecule microarray, 635/667 nm fluorescence, artefact control for SMM compound annotation, primary screen (AID 1147); details: higher = more signal;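 note: signal reflects streptavidin binding to arrayed compounds as a control protein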
[17] = probe aInhba binding on compound microarray – biochemical, small-molecule microarray, 635/667 nm fluorescence, primary screen (AID 1148); details: higher = more signal;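 note: score merges 667nm spot fluorescence with signal-to-noise for antibody binding to printed compounds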
[18] = biological target: Torsin-1A (Homo sapiens) (UniProt O14656); test: TOR1A wild-type binding on microarray – cell lysate, small-molecule microarray, lysate, 635/667 nm, primary screen (AID 1149); details: COS7 hTOR1A-WT lysate, 635 nm fluorescence, higher = more signal
[19] = biological target: Torsin-1A (Homo sapiens) (UniProt O14656); test: torsin A mutant lysate binding on microarrays – cell lysate, small-molecule microarray, COS7 lysate, 635/667 nm fluorescence, primary screen (AID 1150); details: COS7 hTOR1A mutant lysate, 635 nm fluorescence, higher = more signal;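 note: score pools 667 nm emission and signal to noise measuring lysate protein binding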
[20] = test system: Sonic hedgehog protein (Shh); test: Sonic hedgehog microarray binding compounds – biochemical, small-molecule microarray, 635/667 nm fluorescence, primary screen (AID 1151); details: 635 nm fluorescence, higher = more signal;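 note: Shh protein binding to compounds spotted on small-molecule microarray slides; score combines spot fluorescence intensity with signal-to-noise across triplicate slides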

Follistatin (Homo sapiens), sequence (P19883 whole entry, looked up): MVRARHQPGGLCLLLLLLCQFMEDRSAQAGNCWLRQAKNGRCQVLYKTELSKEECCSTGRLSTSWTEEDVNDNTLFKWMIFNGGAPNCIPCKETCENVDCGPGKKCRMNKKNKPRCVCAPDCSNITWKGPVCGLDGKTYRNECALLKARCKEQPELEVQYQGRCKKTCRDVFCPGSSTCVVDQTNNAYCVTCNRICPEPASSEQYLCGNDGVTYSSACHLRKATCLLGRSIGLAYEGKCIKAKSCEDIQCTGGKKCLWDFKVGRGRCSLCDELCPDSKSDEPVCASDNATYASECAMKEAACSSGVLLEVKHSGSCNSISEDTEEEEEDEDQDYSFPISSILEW
Fibroblast growth factor 2 (Homo sapiens), sequence (P09038 whole entry, looked up): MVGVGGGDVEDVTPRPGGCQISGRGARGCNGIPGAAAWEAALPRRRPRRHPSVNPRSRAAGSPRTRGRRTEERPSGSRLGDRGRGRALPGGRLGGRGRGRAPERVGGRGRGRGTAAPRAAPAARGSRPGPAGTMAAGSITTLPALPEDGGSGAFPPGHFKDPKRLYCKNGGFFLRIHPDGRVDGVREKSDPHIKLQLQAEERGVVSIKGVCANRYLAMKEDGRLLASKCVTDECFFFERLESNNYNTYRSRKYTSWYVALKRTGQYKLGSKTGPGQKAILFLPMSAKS
Focal adhesion kinase 1 (Homo sapiens), sequence (Q05397 whole entry, looked up): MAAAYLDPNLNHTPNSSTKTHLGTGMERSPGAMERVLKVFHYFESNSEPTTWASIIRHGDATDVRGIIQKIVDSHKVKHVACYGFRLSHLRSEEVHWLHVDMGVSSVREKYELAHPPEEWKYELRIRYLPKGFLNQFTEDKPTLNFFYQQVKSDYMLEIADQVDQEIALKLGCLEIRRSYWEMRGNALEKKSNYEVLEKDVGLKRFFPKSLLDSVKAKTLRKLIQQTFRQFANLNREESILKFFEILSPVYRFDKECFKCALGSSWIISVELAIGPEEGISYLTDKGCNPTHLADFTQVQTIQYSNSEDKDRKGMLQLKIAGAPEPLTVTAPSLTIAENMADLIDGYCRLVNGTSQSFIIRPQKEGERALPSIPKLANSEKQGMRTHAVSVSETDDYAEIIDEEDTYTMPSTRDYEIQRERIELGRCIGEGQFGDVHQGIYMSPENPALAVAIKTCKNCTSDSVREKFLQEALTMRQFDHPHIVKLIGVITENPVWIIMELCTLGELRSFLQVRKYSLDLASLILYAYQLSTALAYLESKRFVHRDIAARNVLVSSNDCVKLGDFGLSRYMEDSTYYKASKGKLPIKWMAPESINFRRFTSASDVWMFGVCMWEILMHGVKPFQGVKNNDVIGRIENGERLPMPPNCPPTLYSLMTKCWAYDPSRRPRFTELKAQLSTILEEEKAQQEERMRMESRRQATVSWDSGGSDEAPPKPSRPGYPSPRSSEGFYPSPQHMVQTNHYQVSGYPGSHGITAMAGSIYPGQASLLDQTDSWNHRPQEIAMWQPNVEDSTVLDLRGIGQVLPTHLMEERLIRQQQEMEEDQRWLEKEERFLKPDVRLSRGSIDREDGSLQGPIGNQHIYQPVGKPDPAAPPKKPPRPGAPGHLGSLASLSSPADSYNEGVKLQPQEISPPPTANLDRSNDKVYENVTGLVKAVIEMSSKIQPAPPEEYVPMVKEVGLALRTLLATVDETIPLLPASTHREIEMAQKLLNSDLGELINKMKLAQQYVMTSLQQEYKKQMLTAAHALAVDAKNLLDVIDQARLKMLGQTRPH
Luciferin 4-monooxygenase (Photinus pyralis), sequence (P08659 whole entry, looked up): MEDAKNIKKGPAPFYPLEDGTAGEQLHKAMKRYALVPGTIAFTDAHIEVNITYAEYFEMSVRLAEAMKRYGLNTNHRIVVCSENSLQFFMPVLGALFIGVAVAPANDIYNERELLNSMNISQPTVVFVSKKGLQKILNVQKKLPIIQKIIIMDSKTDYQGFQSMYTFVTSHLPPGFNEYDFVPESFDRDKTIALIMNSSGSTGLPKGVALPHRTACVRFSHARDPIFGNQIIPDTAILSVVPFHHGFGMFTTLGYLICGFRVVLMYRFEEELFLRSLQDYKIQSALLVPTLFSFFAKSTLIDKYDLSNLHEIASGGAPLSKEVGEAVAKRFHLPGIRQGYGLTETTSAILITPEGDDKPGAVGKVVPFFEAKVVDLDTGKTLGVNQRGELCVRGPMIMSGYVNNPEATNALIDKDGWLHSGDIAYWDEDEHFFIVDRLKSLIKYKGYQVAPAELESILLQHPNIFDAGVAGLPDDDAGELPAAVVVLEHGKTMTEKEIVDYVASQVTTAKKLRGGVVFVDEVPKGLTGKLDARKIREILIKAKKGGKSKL
Streptavidin (Streptomyces avidinii), sequence (P22629 whole entry, looked up): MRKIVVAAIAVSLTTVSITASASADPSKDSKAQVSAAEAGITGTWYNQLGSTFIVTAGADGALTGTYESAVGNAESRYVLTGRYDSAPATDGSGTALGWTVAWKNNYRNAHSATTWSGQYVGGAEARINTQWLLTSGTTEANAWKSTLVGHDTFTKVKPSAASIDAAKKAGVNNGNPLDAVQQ
Torsin-1A (Homo sapiens), sequence (O14656 whole entry, looked up): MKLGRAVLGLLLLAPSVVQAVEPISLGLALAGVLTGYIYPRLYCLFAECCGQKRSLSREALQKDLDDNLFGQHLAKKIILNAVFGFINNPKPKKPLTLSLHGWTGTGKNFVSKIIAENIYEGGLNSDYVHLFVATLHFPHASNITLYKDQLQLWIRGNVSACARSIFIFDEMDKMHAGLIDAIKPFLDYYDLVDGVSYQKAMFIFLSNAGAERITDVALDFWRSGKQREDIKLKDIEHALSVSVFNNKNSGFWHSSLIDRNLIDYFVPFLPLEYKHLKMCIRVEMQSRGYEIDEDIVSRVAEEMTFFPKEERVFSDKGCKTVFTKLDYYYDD

O=C(NCCN1CCOCC1)[C@@H]1c2ccccc2C(=O)N(Cc2ccccc2Cl)[C@H]1c1ccc(CO)cc1
composite z-score [1]: -1.29 | composite z-score [2]: -0.867 | composite z-score [3]: 0.0685 | composite z-score [4]: -0.542 | composite z-score [5]: -0.163 | composite z-score [6]: -0.976 | z-score [7]: 1.79 | composite z-score [8]: -1.19 | composite z-score [9]: 0.0616 | z-score [10]: 0.645 (inactive) | composite z-score [11]: -0.38 | z-score [12]: -0.276 (inactive) | z-score [13]: 0.11 (inactive) | z-score [14]: -0.295 (inactive) | z-score [15]: -0.6 (inactive) | composite z-score [16]: -0.831 | composite z-score [17]: -0.32 | composite z-score [18]: -0.826 | composite z-score [19]: 1.23 | composite z-score [20]: -1.07

O=C1C[C@]2(c3ccc([N+](=O)[O-])cc3)C(=O)N(C3CC3)c3cc(CO)ccc3[C@H]2N1CC12CC3CC(CC(C3)C1)C2
composite z-score [1]: -0.496 | composite z-score [2]: -0.336 | composite z-score [3]: -0.421 | composite z-score [4]: -0.168 | composite z-score [5]: -0.579 | composite z-score [6]: -0.364 | z-score [7]: -1.17 | composite z-score [8]: -1.5 | composite z-score [9]: -0.456 | z-score [10]: -0.124 (inactive) | composite z-score [11]: -0.178 | z-score [12]: -2.19 (inactive) | z-score [13]: 0.332 (inactive) | z-score [14]: -0.179 (inactive) | z-score [15]: 1.23 (inactive) | composite z-score [16]: -0.368 | composite z-score [17]: -0.0403 | composite z-score [18]: -1.26 | composite z-score [19]: 0.228 | composite z-score [20]: -0.7

C=CCNC(=O)[C@@H]1[C@H]2C(=O)O[C@H](c3ccccc3)[C@H](c3ccccc3)N2[C@H](c2ccc(O)cc2)[C@@]12C(=O)N(C(=O)OCCOC)c1ccc(C#CC3=CCCCC3)cc12
composite z-score [1]: 1.11 | composite z-score [2]: 1.19 | composite z-score [3]: 0.664 | composite z-score [4]: 0.708 | composite z-score [5]: 1.27 | composite z-score [6]: 1.54 | z-score [7]: -0.22 | composite z-score [8]: 0.701 | composite z-score [9]: 0.729 | z-score [10]: -0.959 (inactive) | composite z-score [11]: 0.432 | z-score [12]: -2.12 (inactive) | z-score [13]: 0.411 (inactive) | z-score [14]: 0.346 (inactive) | z-score [15]: -0.0705 (inactive) | composite z-score [16]: 0.268 | composite z-score [17]: 0.0705 | composite z-score [18]: 0.87 | composite z-score [19]: 0.686 | composite z-score [20]: 1.86

C=CCN1Cc2ccccc2[C@@H]2OC(c3ccc(OCCCO)cc3)=N[C@]2(CC=C)C1=O
composite z-score [1]: 2.25 | composite z-score [2]: 1.15 | composite z-score [3]: 0.68 | composite z-score [4]: 0.542 | composite z-score [5]: 1.49 | composite z-score [6]: 1.57 | z-score [7]: 2.5 | composite z-score [8]: 1.2 | composite z-score [9]: 0.667 | z-score [10]: -1.91 (inactive) | composite z-score [11]: 0.518 | z-score [12]: -2.51 (inactive) | z-score [13]: 0.0166 (inactive) | z-score [14]: 0.236 (inactive) | z-score [15]: -0.377 (inactive) | composite z-score [16]: 0.579 | composite z-score [17]: 0.462 | composite z-score [18]: 0.918 | composite z-score [19]: 0.966 | composite z-score [20]: 1.81

CCOC(=O)C[C@H]1[C@H](OC(=O)c2ccc(-c3ccccc3)cc2)[C@@H](NC(=O)CC(C)C)c2cc(OCCCO)ccc2N1C(=O)c1ccc2ccccc2n1
composite z-score [1]: -0.282 | composite z-score [2]: 0.516 | composite z-score [3]: 0.365 | composite z-score [4]: 0.944 | composite z-score [5]: 0.285 | composite z-score [6]: 0.0792 | z-score [7]: 0.5 | composite z-score [8]: 0.455 | composite z-score [9]: 0.262 | z-score [10]: 0.854 (inactive) | composite z-score [11]: -0.0361 | z-score [12]: -0.0042 (inactive) | z-score [13]: -0.453 (inactive) | z-score [14]: 1.04 (inactive) | z-score [15]: -0.428 (inactive) | composite z-score [16]: 1.31 | composite z-score [17]: -0.0259 | composite z-score [18]: 0.0908 | composite z-score [19]: 0.31 | composite z-score [20]: 0.637
